Screens from PubChem BioAssay.
A selection: hits, their analogues and other compounds. The true share with any hit is near 8.3%.
FMDV inh – High Throughput Screening for Foot and Mouth Disease Virus Antivirals | FMDV antiviral cell-based qHTS | Potency, µM (doses to about 57.9 µM), usual class: inhibitors | 410,000 tested, 1.2% active | AID 1159524, 2015; calls by dose curve; tested in HEK293T cells; also: read-out not given here; nearly all actives have a fitted effect of over 45% in size
Lassa entry inh – qHTS for Inhibitors of binding or entry into cells for Lassa Virus. Potency, µM (top dose mostly 37.9 µM), hits mostly inhibitors. 300,000 tested, 1.2% active. Lassa virus pseudotype entry inhibition, cell reporter; calls by dose curve; tested in HEK293 cells; also: nearly all actives have a fitted effect of over 50% in size
MARV entry inh – qHTS for inhibitors of binding or entry into cells for Marburg Virus. Marburg virus pseudotyped entry inhibition, cell reporter. Potency, µM (titrated, usually from 37.8 µM), actives largely listed as inhibitors. 300,000 tested, 1.8% active; calls by dose curve; tested in HEK293 cells
FBPA Giardia inh – qHTS Assay for Inhibitors of Fructose-1,6-bisphosphate Aldolase from Giardia Lamblia. A8B2U2. purified Giardia FBPA. Potency, µM (series often up to 59.6 µM), usual class: inhibitors. 290,000 tested, 0.71% active; also: nearly all actives have a fitted effect of over 55% in size
Target sequence (A8B2U2 whole entry, looked up): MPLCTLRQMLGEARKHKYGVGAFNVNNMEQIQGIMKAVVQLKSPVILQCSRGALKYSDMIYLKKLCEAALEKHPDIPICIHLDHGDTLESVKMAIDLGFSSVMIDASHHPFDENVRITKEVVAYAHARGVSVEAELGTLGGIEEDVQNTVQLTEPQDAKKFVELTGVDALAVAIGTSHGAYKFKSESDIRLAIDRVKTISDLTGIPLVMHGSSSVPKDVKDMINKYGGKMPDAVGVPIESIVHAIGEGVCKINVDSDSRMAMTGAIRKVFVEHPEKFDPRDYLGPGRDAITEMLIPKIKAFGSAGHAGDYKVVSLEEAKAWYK
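40 nM FBPA preincubated 10 min at RT with compound (up to 57.5 uM final), then substrate plus GAPDH/TPI/NAD/arsenate coupling and diaphorase/resazurin added. Fluorescence read after 20 min at RT, 525/598 nm.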
HCMV antiviral – qHTS Assay for inhibitors of the human cytomegalovirus (HCMV); 410,000 tested, 4.5% active; activity change, negative = inhibition, % at 57.5 µM; HFF cells, HCMV-luciferase reporter, 72 h; hits give low values; in the data active = activity change below about -60%; inconclusive = no clear call, values can overlap the other calls; inactive = above about -39%
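Compounds were evaluated in HFFs infected with an HCMV luciferase reporter virus (MOI 1 PFU/cell). Luciferase in lysates collected 72 h post infection served as the replication measure.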
HCV inh – qHTS Assay for Inhibitors of Hepatitis C Virus (HCV). 340,000 tested, 3.4% active. Huh7.5.1 HCVcc-Cre infection, luciferase reporter, 44 h. Potency, µM (series often up to 41.8 µM), most hits filed as inhibitors
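Infectious HCVcc-Cre (~0.5 moi) was added to cells just after compound, with cells seeded 4 h earlier at 1,000 per well. Luciferase activity after 44 h culture reported infection; substrate was incubated 15 min at room temperature before reading.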
Large screens that a line does not name were inactive; ! = not active in a repeat. Unless noted, calls follow the shape of the dose curve; as a rule, active = well fitted curve in the direction sought with a large enough effect; inconclusive = small, poorly fitted or top-dose-only effect, or another doubt; inactive = no such curve, though single readings can be large; an effect the other way counts as inactive or inconclusive.

COc1cccc(-c2nc(NC3CC3)c3ccccc3n2)c1	none (no result: Lassa entry inh, MARV entry inh, HCMV antiviral, HCV inh)
CC1=C(C(=O)OC2CCCCCCC2)C(c2ccc(O)cc2)NC(=O)N1 (stereo not drawn)	Lassa entry inh 2.6µM (no result: FMDV inh)
COCCn1c(=O)c(-c2cc(F)cc(F)c2)nc2cnc(OC)nc21	none (no result: Lassa entry inh, MARV entry inh, HCMV antiviral, HCV inh)
COc1ccccc1C(=O)Nc1ccc2nc(SCC(=O)N(C)c3ccccc3)sc2c1	FMDV inh inconclusive, Lassa entry inh inconclusive, MARV entry inh inconclusive, HCMV antiviral -65 (no result: FBPA Giardia inh, HCV inh)
NS(=O)(=O)c1ccc(Sc2nc3ccccc3s2)c([N+](=O)[O-])c1	FMDV inh inconclusive, MARV entry inh inconclusive, HCV inh 22.4µM
CCCC[C@]12Cc3cc(OC)c(OC)cc3[C@H](O1)c1c(cc(-c3ccccc3)oc1=O)O2	none (no result: FMDV inh, Lassa entry inh, FBPA Giardia inh, HCMV antiviral, HCV inh)
COc1ccc(NS(=O)(=O)c2cccc(C(=O)NNC(=O)c3cc(C)oc3C)c2)cc1	HCMV antiviral -101
CCc1ccc(NC(=O)CSc2nccn2-c2ccc(F)cc2)cc1	HCMV antiviral -66 (no result: MARV entry inh, FBPA Giardia inh, HCV inh)
Nc1ncnc2c1ncn2[C@H]1O[C@@H](CSCC[C@@H](N)C(=O)O)[C@H](O)[C@@H]1O	none (no result: Lassa entry inh, MARV entry inh, FBPA Giardia inh, HCMV antiviral, HCV inh)
Cc1ccc(C)c(N2CCN(CCCNC(=O)c3cnn(-c4cccc(Cl)c4)c3C3CCN(C(=O)OC(C)(C)C)CC3)CC2)c1	Lassa entry inh 12.6µM (no result: MARV entry inh, FBPA Giardia inh, HCV inh)
CCN1[C@H](C(=O)NCCOC)[C@@H](CO)[C@@H]2Cn3c(ccc(-c4ccc(C(=O)N(C)C)cc4)c3=O)[C@@H]21	none (no result: FMDV inh, Lassa entry inh, MARV entry inh, FBPA Giardia inh, HCV inh)
COc1ccc(-n2c(=O)c(CCc3ccccc3)nc3cnc(N(C)C)nc32)cc1	none (no result: Lassa entry inh, MARV entry inh, HCMV antiviral, HCV inh)
O=[N+]([O-])c1cccc(-c2cc3cccc[n+]3cc2-c2cccc([N+](=O)[O-])c2)c1	none
COc1ccc(NC(=O)CSc2nnc3ccc(-c4cccnc4)nn23)cc1	HCMV antiviral inconclusive (no result: FBPA Giardia inh)
COC(=O)c1sccc1NC(=O)c1c(F)c(F)c(F)c(F)c1F	FMDV inh 22µM, Lassa entry inh inconclusive, MARV entry inh inconclusive, HCMV antiviral inconclusive, HCV inh 13µM (no result: FBPA Giardia inh)
O=C(Nc1c(F)cccc1F)c1ccc2c(c1)CCN2S(=O)(=O)c1ccccc1	FMDV inh 0.32µM, Lassa entry inh inconclusive, HCV inh inconclusive
CCOc1cc(CNCCSc2nnnn2C)cc(Br)c1OCc1ccccc1F	MARV entry inh inconclusive, HCV inh inconclusive (no result: FMDV inh)
CC(C)C[C@H](NC(=O)[C@H](Cc1ccccc1)NC(=O)CNC(=O)[C@@H](COC(C)(C)C)NC(=O)[C@@H](N)Cc1ccc(O)cc1)C(=O)N[C@H](C(=O)O)[C@@H](C)OC(C)(C)C	none (no result: FMDV inh, Lassa entry inh, MARV entry inh, HCMV antiviral, HCV inh)
CCOc1ccc(S(=O)(=O)N(CC)CC)cc1N	HCMV antiviral -81
COc1ccccc1-c1nccc(Nc2ccc(F)cc2)n1	none (no result: Lassa entry inh, MARV entry inh, HCMV antiviral, HCV inh)
C[C@@H]1CN([C@H](C)CO)C(=O)c2cc(NS(=O)(=O)c3ccccc3)ccc2O[C@@H](C)CCCCO[C@@H]1CN(C)Cc1ccccc1	none (no result: FMDV inh, Lassa entry inh, MARV entry inh, FBPA Giardia inh, HCV inh)
c1ccc(COc2ccc(-c3cc4nc(NCc5ccc6c(c5)OCO6)ccn4n3)cc2)cc1	HCMV antiviral -64 (no result: Lassa entry inh, MARV entry inh, FBPA Giardia inh, HCV inh)
Cc1cc(N)n2nc(C)c(-c3ccccc3)c2n1	Lassa entry inh inconclusive, HCV inh inconclusive
COC(=O)c1[nH]c2cc(C)ccc2c1NC(=O)CN1CCc2cc(OC)c(OC)cc2C1	FMDV inh 22µM, Lassa entry inh inconclusive, MARV entry inh inconclusive, HCV inh inconclusive (no result: HCMV antiviral)
CCOc1ccc(S(=O)(=O)N2c3ccccc3CC2C)cc1 (stereo not drawn)	Lassa entry inh inconclusive, MARV entry inh inconclusive, HCV inh 8.9µM
O[C@H](c1ccc(F)cc1)[C@H](c1ccccc1)N1CCOCC1	none (no result: FMDV inh, Lassa entry inh, FBPA Giardia inh, HCMV antiviral, HCV inh)
COc1ccc(N2CCN(C(=O)CSc3nc(-c4ccc(C(C)C)cc4)no3)CC2)cc1	none (no result: MARV entry inh, FBPA Giardia inh, HCV inh)
Cc1cc(C(=O)N2CCOc3ccc(CN4CCC(Oc5cccnc5)CC4)cc3C2)c(C)o1	none (no result: Lassa entry inh, MARV entry inh, FBPA Giardia inh, HCMV antiviral, HCV inh)
COc1ccc(NS(=O)(=O)c2cccc(C(=O)NNC(=O)COc3ccccc3)c2)cc1	MARV entry inh inconclusive (no result: FBPA Giardia inh)
COc1ccc(CC2C(=O)NC(C)C(=O)N(C)C3Cc4ccc(cc4)Oc4cc(ccc4O)CC(C(=O)NC(C)C(=O)NC(C)C(=O)N2C)N(C)C3=O)cc1 (stereo not drawn)	Lassa entry inh inconclusive, MARV entry inh inconclusive, HCMV antiviral -101, HCV inh inconclusive (no result: FBPA Giardia inh)
Cc1ccc(NC(=O)C2CC(=O)N(Cc3ccccc3)C2)cc1S(=O)(=O)N1CCCCCC1 (stereo not drawn)	FMDV inh inconclusive, Lassa entry inh inconclusive, MARV entry inh inconclusive, HCMV antiviral -77, HCV inh 8.9µM
Cc1ccc(CCNC(=O)c2cc3c(s2)-c2ccccc2OC3)cc1	HCMV antiviral -89 (no result: Lassa entry inh, FBPA Giardia inh, HCV inh)
Cc1ccc(C23CC4CC(CC(CN)(C4)C2)C3)cc1	FMDV inh inconclusive, Lassa entry inh inconclusive, MARV entry inh inconclusive, HCV inh inconclusive
COC(=O)c1[nH]c2ccc(C)cc2c1NC(=O)CN1CCN(c2ccccc2)CC1	FMDV inh inconclusive, Lassa entry inh inconclusive, MARV entry inh inconclusive, HCMV antiviral -65, HCV inh inconclusive
CCCn1c(CN(Cc2ccccc2)Cc2ccccc2)nc2c1c(=O)n(C)c(=O)n2C	FMDV inh 25.1µM, MARV entry inh inconclusive, HCV inh 7.94µM (no result: HCMV antiviral)
CCCCOC(=O)CSC1=C(C#N)C(c2ccc3c(c2)OCO3)CC(=O)N1 (stereo not drawn)	none
CCN(c1ccc(OC)cc1)S(=O)(=O)c1ccc(-c2cc(C)no2)s1	HCMV antiviral -75.7 (no result: Lassa entry inh, MARV entry inh)
COc1cc2ncnc(Nc3cccc(Cl)c3)c2cc1OC	Lassa entry inh inconclusive, MARV entry inh inconclusive (no result: HCMV antiviral, HCV inh)
CCCN(CCC)C1=CC(=[N+]2CCCC2)CC(C)(C)C1	FMDV inh inconclusive, Lassa entry inh 10µM, MARV entry inh inconclusive, HCMV antiviral -101, HCV inh inconclusive
Cc1cc(N)n2nc(C)c(-c3ccc(Cl)cc3)c2n1	MARV entry inh inconclusive, HCV inh 11µM
CC1CCCCN1Cc1nc2c(c(=O)n(C)c(=O)n2C)n1Cc1ccc(Br)cc1 (stereo not drawn)	none (no result: FBPA Giardia inh, HCV inh)
COc1ccc(NS(=O)(=O)c2ccc3c(c2)CC(C)N3C(=O)C2CCC2)cc1OC (stereo not drawn)	FMDV inh inconclusive, Lassa entry inh inconclusive, HCMV antiviral -78.4 (no result: MARV entry inh, FBPA Giardia inh, HCV inh)
Cc1sc(-n2cccc2)c(C(C)NC(=O)Nc2ccccc2Cl)c1C (stereo not drawn)	MARV entry inh inconclusive (no result: Lassa entry inh, FBPA Giardia inh, HCV inh)
Cc1ccc(OCC(=O)Nc2c(Cl)ccc3nsnc23)cc1C	none (no result: FBPA Giardia inh, HCV inh)
CC(=O)Nc1ccc(SCC(CC(C)C)N2CCN(C)CCC2=O)cc1 (stereo not drawn)	none (no result: FMDV inh, Lassa entry inh, MARV entry inh, HCMV antiviral, HCV inh)
COc1ccc(NC(=O)CSc2nnc3ccc(-c4ccncc4)nn23)cc1	HCMV antiviral -71 (no result: FBPA Giardia inh)
CC(C)(C)[C@H](N)C(=O)N[C@H]1CCC2C3CC=C4C[C@@H](O)CC[C@]4(C)C3CC[C@@]21C (stereo partly drawn)	Lassa entry inh inconclusive, MARV entry inh inconclusive, HCMV antiviral -99.3, HCV inh 11.2µM (no result: FBPA Giardia inh)
Cc1cc(C)nc(NC(=NCCc2c[nH]c3ccccc23)NC(=O)Nc2ccc(Cl)cc2)n1	MARV entry inh inconclusive, HCMV antiviral inconclusive, HCV inh 11µM
CC(C)N1C(=O)S/C(=C/c2ccc3c(c2)n(C)c(=O)n3C)C1=O	MARV entry inh inconclusive, HCV inh inconclusive
OC(CN1CC=C(/C=C/c2ccc(Br)cc2)CC1)c1ccccc1 (stereo not drawn)	MARV entry inh 11µM, FBPA Giardia inh inconclusive, HCV inh inconclusive
CCN(CC)S(=O)(=O)c1ccc(-c2ccc(S(=O)(=O)N(CC)CC)cc2)cc1	FMDV inh inconclusive, Lassa entry inh inconclusive, MARV entry inh inconclusive, HCMV antiviral -64, HCV inh inconclusive
